Results: PubChem BioAssay (NCI)
The panel holds about 83,000 compounds, 20% with a hit somewhere; the sample as a whole holds those more often.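 Each cell line was grown in a 96-well plate and treated with one concentration of compound for 48 hours. Values below 10 were considered active.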 The source made the active and inactive calls.

Legend:
Assay in all cases: NCI-60 one-dose screen, 48 h (100 = growth as untreated, 0 = no growth, -100 = all killed)
Details in all cases: 10 µM unless noted
HT29 colon = tested on: HT29 colon
SNB-75 CNS = tested on: SNB-75 CNS
SNB-19 CNS = tested on: SNB-19 CNS
U251 CNS = tested on: U251 CNS
SK-MEL-5 melanoma = tested on: SK-MEL-5 melanoma
UACC-62 melanoma = tested on: UACC-62 melanoma
LOX IMVI melanoma = tested on: LOX IMVI melanoma
SK-MEL-28 melanoma = tested on: SK-MEL-28 melanoma
SK-MEL-2 melanoma = tested on: SK-MEL-2 melanoma

Measured: growth

CCOC(=O)c1c2c(c(C)n1Cc1ccccc1)-c1nc(N)ncc1CC2
inactive: HT29 colon 115% | SNB-75 CNS 90.3% | SNB-19 CNS 101% | U251 CNS 106% | SK-MEL-5 melanoma 105% | UACC-62 melanoma 77.2% | LOX IMVI melanoma 92.6% | SK-MEL-28 melanoma 128% | SK-MEL-2 melanoma 125%

CN(C)c1ccc(/C=C(\C#N)c2nc3ccccc3c(=O)[nH]2)cc1
inactive: HT29 colon 87.6% | SNB-75 CNS 113% | SNB-19 CNS 94.7% | U251 CNS 77.4% | SK-MEL-5 melanoma 89.3% | UACC-62 melanoma 94.8% | LOX IMVI melanoma 83.8% | SK-MEL-28 melanoma 110% | SK-MEL-2 melanoma 36.5%

COc1ccc(C2=NN(C(C)=O)C(c3cc(OC)c(OC)c(OC)c3)C2)cc1 (stereo not given)
inactive: HT29 colon 103% | SNB-75 CNS 96.6% | SNB-19 CNS 90.7% | U251 CNS 105% | SK-MEL-5 melanoma 92.6% | UACC-62 melanoma 101% | LOX IMVI melanoma 90.6% | SK-MEL-28 melanoma 129% | SK-MEL-2 melanoma 99%

c1ccc2cc(C[n+]3ccn(CCCCCCCn4cc[n+](Cc5ccc6ccccc6c5)c4)c3)ccc2c1
active: SNB-75 CNS -2.59% | SK-MEL-5 melanoma -5.55%
inactive: HT29 colon 10.4% | SNB-19 CNS 21.6% | U251 CNS 21% | UACC-62 melanoma 27.3% | LOX IMVI melanoma 40.7% | SK-MEL-28 melanoma 44.3% | SK-MEL-2 melanoma 23.4%

Cc1nc2cc(NC(=O)CN3CCN(CCN4C(=O)c5cccc6cccc(c56)C4=O)CC3)ccc2s1
inactive: HT29 colon 33.6% | SNB-75 CNS 57.1% | SNB-19 CNS 44.7% | U251 CNS 43.4% | SK-MEL-5 melanoma 39.4% | UACC-62 melanoma 62.5% | LOX IMVI melanoma 39.9% | SK-MEL-28 melanoma 86.4% | SK-MEL-2 melanoma 73%

CCCCC1Nc2nc(SC)n(C)c(=O)c2CN(Cc2ccccc2)C1=O (stereo not given)
inactive: HT29 colon 105% | SNB-75 CNS 86% | SNB-19 CNS 93.7% | U251 CNS 92.2% | SK-MEL-5 melanoma 96.4% | UACC-62 melanoma 85.9% | LOX IMVI melanoma 88.6% | SK-MEL-28 melanoma 122% | SK-MEL-2 melanoma 90%

COc1cc(C(=O)/C=C/c2cccnc2Nc2ccccc2)cc(OC)c1OC
active: HT29 colon -70.2% | SNB-75 CNS -16% | SNB-19 CNS -72.5% | U251 CNS -94.8% | SK-MEL-5 melanoma -99.4% | UACC-62 melanoma -84.2% | LOX IMVI melanoma -49.9% | SK-MEL-28 melanoma -97.5% | SK-MEL-2 melanoma -56.5%

O=C(Cn1ccnc1)NC(c1ccccc1)c1ccccc1
inactive: HT29 colon 104% | SNB-75 CNS 73.4% | SNB-19 CNS 95.1% | U251 CNS 101% | SK-MEL-5 melanoma 99.8% | UACC-62 melanoma 89.7% | LOX IMVI melanoma 98% | SK-MEL-28 melanoma 98.2% | SK-MEL-2 melanoma 106%

COc1cc(-c2cc(C(=O)Nc3nc4ccccc4s3)nc3cc(-c4ccccc4)nn23)cc(OC)c1OC
inactive: HT29 colon 17.4% | SNB-75 CNS 36.6% | SNB-19 CNS 98.5% | U251 CNS 66.7% | SK-MEL-5 melanoma 35.5% | UACC-62 melanoma 67.8% | SK-MEL-28 melanoma 39.9% | SK-MEL-2 melanoma 73.7%

COc1cc(C2NC(c3ccc(Cl)cc3)C(C)C(=NC(=O)c3cnccn3)C2C)cc(OC)c1OC (stereo not given)
inactive: HT29 colon 67.8% | SNB-75 CNS 90.9% | SNB-19 CNS 86.7% | U251 CNS 77.9% | SK-MEL-5 melanoma 82.3% | UACC-62 melanoma 101% | SK-MEL-28 melanoma 110% | SK-MEL-2 melanoma 97.3%

CCCCCCCCSc1ncnc2c1ncn2CO
inactive: HT29 colon 91% | SNB-75 CNS 75.1% | SNB-19 CNS 94.7% | U251 CNS 74.7% | UACC-62 melanoma 92.8% | LOX IMVI melanoma 80.1% | SK-MEL-28 melanoma 101% | SK-MEL-2 melanoma 95.8%

O=C(Nc1ccc(Cl)cc1)c1cc2c(cc1O)[nH]c1ccccc12
active: HT29 colon 1.2% | SK-MEL-5 melanoma 0.256%
inactive: SNB-75 CNS 38.3% | SNB-19 CNS 36.9% | U251 CNS 22.1% | UACC-62 melanoma 10.2% | SK-MEL-28 melanoma 38.6% | SK-MEL-2 melanoma 22.3%

Cc1ccccc1-c1cc(Cc2ccccc2O)c(=O)[nH]n1
inactive: HT29 colon 139% | SNB-75 CNS 106% | SNB-19 CNS 123% | U251 CNS 103% | SK-MEL-5 melanoma 94.8% | UACC-62 melanoma 95.3% | SK-MEL-28 melanoma 131%

COc1ccc(/C=C(\C#N)c2ccccc2)cc1
inactive: HT29 colon 85.5% | SNB-75 CNS 64.6% | SNB-19 CNS 80.8% | U251 CNS 81.4% | SK-MEL-5 melanoma 81% | LOX IMVI melanoma 89.7% | SK-MEL-28 melanoma 90.6%

Cn1[nH]cc(/C=N/C(N)=O)c1=O
inactive: HT29 colon 115% | SNB-75 CNS 106% | SNB-19 CNS 106% | U251 CNS 103% | UACC-62 melanoma 105% | LOX IMVI melanoma 96.1% | SK-MEL-28 melanoma 115% | SK-MEL-2 melanoma 109%

CCOC(=O)C(Cc1ccccc1)(C(=O)OCC)C(Br)C(=O)c1ccccc1 (stereo not given)
inactive: HT29 colon 69.7% | SNB-75 CNS 73.5% | SNB-19 CNS 97.5% | U251 CNS 88.1% | SK-MEL-5 melanoma 87.2% | LOX IMVI melanoma 70.4% | SK-MEL-28 melanoma 91% | SK-MEL-2 melanoma 83.5%

CN1COc2ccc3ccccc3c2C1
inactive: HT29 colon 99.2% | SNB-75 CNS 72.1% | SNB-19 CNS 104% | U251 CNS 92% | SK-MEL-5 melanoma 105% | UACC-62 melanoma 85% | SK-MEL-28 melanoma 98.6% | SK-MEL-2 melanoma 93.2%

CO[C@H]1/C=C/O[C@@]2(C)Oc3c(C)c(O)c4c(O)c(c(/C=N/N5CCN(C)CC5)c(O)c4c3C2=O)NC(=O)/C(C)=C\C=C\C(C)[C@H](O)[C@@H](C)[C@@H](O)[C@@H](C)[C@@H](OC(C)=O)[C@@H]1C (stereo not given in full)
inactive: HT29 colon 107% | SNB-75 CNS 88.7% | SNB-19 CNS 101% | U251 CNS 96.9% | SK-MEL-5 melanoma 90.6% | LOX IMVI melanoma 93.8% | SK-MEL-28 melanoma 101% | SK-MEL-2 melanoma 113%

O=C(/C=C/c1cccnc1)NCCCCC1CCCN(C(=O)c2ccccc2)C1 (stereo not given)
inactive: HT29 colon 32.8% | SNB-75 CNS 87.7% | SNB-19 CNS 53.3% | U251 CNS 43.1% | SK-MEL-5 melanoma 61.7% | UACC-62 melanoma 87.5% | SK-MEL-28 melanoma 73.1% | SK-MEL-2 melanoma 15.3%

COc1cc(/C=C2\COc3ccc(O)c(O)c3C2=O)cc(OC)c1
active: HT29 colon 3.57% | U251 CNS -19.3% | UACC-62 melanoma -86.3% | LOX IMVI melanoma -66.2%
inactive: SNB-75 CNS 26.5% | SNB-19 CNS 11.2% | SK-MEL-28 melanoma 14.1% | SK-MEL-2 melanoma 86.5%

COc1ccc(/C=C/C(=O)Nc2cccnc2Nc2ccc(F)cc2)cc1
inactive: HT29 colon 109% | SNB-75 CNS 97.3% | SNB-19 CNS 87.9% | U251 CNS 93.4% | SK-MEL-5 melanoma 87.2% | UACC-62 melanoma 86.6% | LOX IMVI melanoma 98.9% | SK-MEL-28 melanoma 98.6% | SK-MEL-2 melanoma 120%

Cc1c(C)c(N2C(=O)C=CC2=O)c(C)c(C)c1N1C(=O)C=CC1=O
inactive: HT29 colon 110% | SNB-75 CNS 101% | SNB-19 CNS 97.3% | U251 CNS 112% | SK-MEL-5 melanoma 109% | UACC-62 melanoma 106% | SK-MEL-28 melanoma 81.6% | SK-MEL-2 melanoma 109%

Cc1ccccc1NC(=O)c1cc2ccccc2cc1O
inactive: HT29 colon 111% | SNB-75 CNS 76.8% | SNB-19 CNS 61.9% | U251 CNS 25.9% | SK-MEL-5 melanoma 17.8% | UACC-62 melanoma 14.2% | SK-MEL-28 melanoma 38.6% | SK-MEL-2 melanoma 33%

CC12CCC3C(CCC4CC(=O)/C(=C\O)CC43C)C1CCC(=O)O2 (stereo not given)
inactive: HT29 colon 108% | SNB-75 CNS 97.5% | SNB-19 CNS 119% | U251 CNS 100% | SK-MEL-5 melanoma 113% | UACC-62 melanoma 109% | SK-MEL-28 melanoma 114% | SK-MEL-2 melanoma 121%

O=c1cc(-c2cccnc2)oc2c1ccc1ccccc12
inactive: HT29 colon 59% | SNB-75 CNS 54.4% | SNB-19 CNS 64.7% | U251 CNS 48.8% | SK-MEL-5 melanoma 63.3% | UACC-62 melanoma 70.3% | SK-MEL-28 melanoma 69.3% | SK-MEL-2 melanoma 110%

C[n+]1c2ccccc2c(Nc2ccc(N3CCCCC3)cc2)c2[nH]c3ccccc3c21
active: HT29 colon -85% | SNB-75 CNS -94% | SNB-19 CNS -89.8% | U251 CNS -98% | SK-MEL-5 melanoma -98.3% | UACC-62 melanoma -97.8% | LOX IMVI melanoma -86.2% | SK-MEL-28 melanoma -98.9% | SK-MEL-2 melanoma -97.9%

CCOC(=O)c1c2c(c(C)n1Cc1ccc(OC)cc1)-c1nc(N)ncc1CC2
inactive: HT29 colon 110% | SNB-75 CNS 103% | SNB-19 CNS 111% | U251 CNS 106% | SK-MEL-5 melanoma 110% | UACC-62 melanoma 87.3% | SK-MEL-28 melanoma 112% | SK-MEL-2 melanoma 119%

Nc1ncc(-c2cnn(C3CCNCC3)c2)cc1-c1nc2cc(Cl)ccc2o1
active: HT29 colon -100% | SNB-75 CNS -97.9% | SNB-19 CNS -91.1% | U251 CNS -100% | UACC-62 melanoma -100% | LOX IMVI melanoma -96.9% | SK-MEL-28 melanoma -100% | SK-MEL-2 melanoma -90.8%

CC/C=C\C=C/C(=O)N/C=C/CC1Cc2cccc(O)c2C(=O)O1 (stereo not given)
inactive: HT29 colon 44.1% | SNB-75 CNS 18.7% | SNB-19 CNS 56% | U251 CNS 57.7% | SK-MEL-5 melanoma 13% | UACC-62 melanoma 61.4% | LOX IMVI melanoma 75% | SK-MEL-28 melanoma 76.9% | SK-MEL-2 melanoma 95.8%

C/C(=C\CCc1ccsc1)CC/C=C(\C)CCCN1CCC(CO)CC1
inactive: SNB-75 CNS 41.1% | SNB-19 CNS 52.6%
active: HT29 colon -42.6% | U251 CNS -3.53% | UACC-62 melanoma -83.4% | SK-MEL-28 melanoma 9.39%

COc1cc(/C=C/c2nnc(-c3cc(-c4ccccc4)n[nH]3)o2)cc(OC)c1OC
inactive: HT29 colon 96.8% | SNB-75 CNS 67.4% | SNB-19 CNS 102% | U251 CNS 108% | SK-MEL-5 melanoma 84.5% | UACC-62 melanoma 92.9% | SK-MEL-28 melanoma 87.9% | SK-MEL-2 melanoma 89.7%
